Results reported in the supplement of paper PMC10037445.
The full ranking holds about 2,900 compounds; the median of “IRF Lucia reporter activity, fold change vs agonist alone” is about 0.9, and the highest 2% start at about 2.8. Shown is part of a subset that was picked to be rich in the highest values.

Assays:
RAW-Dual [1] = assay: IRF Lucia reporter activity, fold change vs agonist alone; higher = enhanced IRF activity; settings: cytotoxicity flag (confluency mask): not cytotoxic, agonist: MPLA (TLR4) […]
Method in brief: (§1)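 After 50 nL of library stock was delivered by pin tool to RAW-Dual macrophages (50,000 cells/well, DMEM, 384-well plates), a PRR agonist was added 1 h later and the plates were kept at 37 °C, 5% CO2. Twenty hours later, IRF was read from supernatant by QuantiLuc luminescence and NF-κB by QuantiBlue absorbance at 620 nm. Reporter activity is stated as fold change over agonist-alone wells. Wells with IncuCyte confluency under 70% of agonist controls in both mask sets were counted as cytotoxic.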

RAW-Dual [2] = assay: IRF Lucia reporter activity, fold change vs agonist alone; cytotoxicity flag (confluency mask): not cytotoxic; higher = enhanced IRF activity
Method in brief: as §1

[3] = agonist: 3'3'-cGAMP (STING) 10 ug/mL
[4] = library stock concentration (final ~1000-fold dilution): 10 mM

SMILES: Br.Br.Br.Br.Br.Br.c1ccc(CNCc2ccc(CN3CCCNCCNCCCNCC3)cc2)nc1
- IRF Lucia reporter activity (RAW-Dual [1]; library stock concentration (final ~1000-fold dilution): 10 mM water): 1.35

SMILES: Br.Br.Br.Br.Br.Br.c1ccc(CNCc2ccc(CN3CCCNCCNCCCNCC3)cc2)nc1 (library stock concentration (final ~1000-fold dilution): 10 mM water)
- IRF Lucia reporter activity (RAW-Dual [2]; [3]): 1.07
- IRF Lucia reporter activity (RAW-Dual [2]; agonist: LPS (TLR4) 0.1 ug/mL): 0.886

SMILES: COc1cc2ccc(=O)oc2c(OC)c1O (library stock concentration (final ~1000-fold dilution): .1 mM)
- IRF Lucia reporter activity (RAW-Dual [2]; [3]): 1.07
- IRF Lucia reporter activity (RAW-Dual [2]; agonist: LPS (TLR4) 0.1 ug/mL): 0.255

SMILES: NC1=NC2(c3cc(NC(=O)c4ccc(F)cn4)ccc3F)COCC2CS1 (configuration not stated) (library stock concentration (final ~1000-fold dilution): 10 mM)
- IRF Lucia reporter activity (RAW-Dual [2]; [3]): 1.08
- IRF Lucia reporter activity (RAW-Dual [2]; agonist: LPS (TLR4) 0.1 ug/mL): 0.998

SMILES: NC1=NC2(c3cc(NC(=O)c4ccc(F)cn4)ccc3F)COCC2CS1 (configuration not stated)
- IRF Lucia reporter activity (RAW-Dual [1]; [4]): 1.04

SMILES: Cn1cc(-c2cc3c(-c4ccc(CNC(=O)c5noc(C(C)(C)C)n5)c(F)c4)ncnc3[nH]2)cn1 (library stock concentration (final ~1000-fold dilution): 10 mM)
- IRF Lucia reporter activity (RAW-Dual [2]; [3]): 0.039
- IRF Lucia reporter activity (RAW-Dual [2]; agonist: LPS (TLR4) 0.1 ug/mL): 0.396

SMILES: Cc1nnc(SCC2=C(C(=O)O)N3C(=O)C(NC(=O)Cn4cnnn4)C3SC2)s1 (configuration not stated)
- IRF Lucia reporter activity (RAW-Dual [1]; [4]): 1.07

SMILES: Cc1nnc(SCC2=C(C(=O)O)N3C(=O)C(NC(=O)Cn4cnnn4)C3SC2)s1 (configuration not stated) (library stock concentration (final ~1000-fold dilution): 10 mM)
- IRF Lucia reporter activity (RAW-Dual [2]; [3]): 1.08
- IRF Lucia reporter activity (RAW-Dual [2]; agonist: LPS (TLR4) 0.1 ug/mL): 1.26

SMILES: Cc1ccsc1C(=CCCN1CCCC(C(=O)O)C1)c1sccc1C (configuration not stated)
- IRF Lucia reporter activity (RAW-Dual [1]; [4]): 1

SMILES: Cc1ccsc1C(=CCCN1CCCC(C(=O)O)C1)c1sccc1C (configuration not stated) (library stock concentration (final ~1000-fold dilution): 10 mM)
- IRF Lucia reporter activity (RAW-Dual [2]; [3]): 0.964
- IRF Lucia reporter activity (RAW-Dual [2]; agonist: LPS (TLR4) 0.1 ug/mL): 1.29

SMILES: CCC1/C=C(\C)CC(C)CC(OC)C2OC(O)(C(=O)C(=O)N3CCCCC3C(=O)OC(/C(C)=C/C3CCC(Cl)C(OC)C3)C(C)C(O)CC1=O)C(C)CC2OC (configuration not stated)
- IRF Lucia reporter activity (RAW-Dual [1]; [4]): 1.02

SMILES: COC1CC2CCC(C)C(O)(O2)C(=O)C(=O)N2CCCCC2C(=O)OC(C(C)CC2CCC(OP(C)(C)=O)C(OC)C2)CC(=O)C(C)C=C(C)C(O)C(OC)C(=O)C(C)CC(C)C=CC=CC=C1C (configuration not stated)
- IRF Lucia reporter activity (RAW-Dual [1]; [4]): 1.24

SMILES: COC1CC2CCC(C)C(O)(O2)C(=O)C(=O)N2CCCCC2C(=O)OC(C(C)CC2CCC(OP(C)(C)=O)C(OC)C2)CC(=O)C(C)C=C(C)C(O)C(OC)C(=O)C(C)CC(C)C=CC=CC=C1C (configuration not stated) (library stock concentration (final ~1000-fold dilution): 10 mM)
- IRF Lucia reporter activity (RAW-Dual [2]; [3]): 1.03
- IRF Lucia reporter activity (RAW-Dual [2]; agonist: LPS (TLR4) 0.1 ug/mL): 1.6

SMILES: COC1CC2CCC(C)C(O)(O2)C(=O)C(=O)N2CCCCC2C(=O)OC(C(C)CC2CCC(OCCO)C(OC)C2)CC(=O)C(C)C=C(C)C(O)C(OC)C(=O)C(C)CC(C)C=CC=CC=C1C (configuration not stated) (library stock concentration (final ~1000-fold dilution): 10 mM)
- IRF Lucia reporter activity (RAW-Dual [2]; [3]): 1.28
- IRF Lucia reporter activity (RAW-Dual [2]; agonist: LPS (TLR4) 0.1 ug/mL): 2.63

SMILES: COC1CC2CCC(C)C(O)(O2)C(=O)C(=O)N2CCCCC2C(=O)OC(C(C)CC2CCC(OCCO)C(OC)C2)CC(=O)C(C)C=C(C)C(O)C(OC)C(=O)C(C)CC(C)C=CC=CC=C1C (configuration not stated)
- IRF Lucia reporter activity (RAW-Dual [1]; [4]): 3.06

SMILES: CCC1/C=C(\C)CC(C)CC(OC)C2OC(O)(C(=O)C(=O)N3CCCCC3C(=O)OC(/C(C)=C/C3CCC(Cl)C(OC)C3)C(C)C(O)CC1=O)C(C)CC2OC (configuration not stated) (library stock concentration (final ~1000-fold dilution): 10 mM)
- IRF Lucia reporter activity (RAW-Dual [2]; [3]): 0.715
- IRF Lucia reporter activity (RAW-Dual [2]; agonist: LPS (TLR4) 0.1 ug/mL): 1.66

SMILES: COC1CC2CCC(C)C(O)(O2)C(=O)C(=O)N2CCCCC2C(=O)OC(C(C)CC2CCC(n3cnnn3)C(OC)C2)CC(=O)C(C)C=C(C)C(O)C(OC)C(=O)C(C)CC(C)C=CC=CC=C1C (configuration not stated) (library stock concentration (final ~1000-fold dilution): 10 mM)
- IRF Lucia reporter activity (RAW-Dual [2]; [3]): 0.943
- IRF Lucia reporter activity (RAW-Dual [2]; agonist: LPS (TLR4) 0.1 ug/mL): 0.694

SMILES: COC1CC2CCC(C)C(O)(O2)C(=O)C(=O)N2CCCCC2C(=O)OC(C(C)CC2CCC(O)C(OC)C2)CC(=O)C(C)C=C(C)C(O)C(OC)C(=O)C(C)CC(C)C=CC=CC=C1C (configuration not stated) (library stock concentration (final ~1000-fold dilution): 10 mM)
- IRF Lucia reporter activity (RAW-Dual [2]; [3]): 1.05
- IRF Lucia reporter activity (RAW-Dual [2]; agonist: LPS (TLR4) 0.1 ug/mL): 2.09

SMILES: COC1CC2CCC(C)C(O)(O2)C(=O)C(=O)N2CCCCC2C(=O)OC(C(C)CC2CCC(n3cnnn3)C(OC)C2)CC(=O)C(C)C=C(C)C(O)C(OC)C(=O)C(C)CC(C)C=CC=CC=C1C (configuration not stated)
- IRF Lucia reporter activity (RAW-Dual [1]; [4]): 0.832

SMILES: COC1CC2CCC(C)C(O)(O2)C(=O)C(=O)N2CCCCC2C(=O)OC(C(C)CC2CCC(O)C(OC)C2)CC(=O)C(C)C=C(C)C(O)C(OC)C(=O)C(C)CC(C)C=CC=CC=C1C (configuration not stated)
- IRF Lucia reporter activity (RAW-Dual [1]; [4]): 1.46

SMILES: COC1CC2CCC(C)C(O)(O2)C(=O)C(=O)N2CCCCC2C(=O)OC(C(C)CC2CCC(OC(=O)C(C)(CO)CO)C(OC)C2)CC(=O)C(C)C=C(C)C(O)C(OC)C(=O)C(C)CC(C)C=CC=CC=C1C (configuration not stated)
- IRF Lucia reporter activity (RAW-Dual [1]; [4]): 4.11

SMILES: COC1CC2CCC(C)C(O)(O2)C(=O)C(=O)N2CCCCC2C(=O)OC(C(C)CC2CCC(OC(=O)C(C)(CO)CO)C(OC)C2)CC(=O)C(C)C=C(C)C(O)C(OC)C(=O)C(C)CC(C)C=CC=CC=C1C (configuration not stated) (library stock concentration (final ~1000-fold dilution): 10 mM)
- IRF Lucia reporter activity (RAW-Dual [2]; [3]): 0.69
- IRF Lucia reporter activity (RAW-Dual [2]; agonist: LPS (TLR4) 0.1 ug/mL): 2.98

SMILES: COC1CC2CCC(C)C(O)(O2)C(=O)C(=O)N2CCCCC2C(=O)OC(C(C)CC2CCC(O)C(OC)C2)CC(=O)C(C)C=C(C)C(O)C(OC)C(=O)C(C)CC(C)C=CC=CC=C1C (configuration not stated) (library stock concentration (final ~1000-fold dilution): .1 mM)
- IRF Lucia reporter activity (RAW-Dual [2]; [3]): 0.922
- IRF Lucia reporter activity (RAW-Dual [2]; agonist: LPS (TLR4) 0.1 ug/mL): 0.698

SMILES: CCCc1nc(C)c2c(=O)[nH]c(-c3cc(S(=O)(=O)N4CCN(CC)CC4)ccc3OCC)nn12.Cl.O.O.O
- IRF Lucia reporter activity (RAW-Dual [1]; [4]): 0.917

SMILES: CCCc1nc(C)c2c(=O)[nH]c(-c3cc(S(=O)(=O)N4CCN(CC)CC4)ccc3OCC)nn12.Cl.O.O.O (library stock concentration (final ~1000-fold dilution): 10 mM)
- IRF Lucia reporter activity (RAW-Dual [2]; [3]): 0.839
- IRF Lucia reporter activity (RAW-Dual [2]; agonist: LPS (TLR4) 0.1 ug/mL): 0.967

SMILES: O=C(NCCN1CCOCC1)Nc1nc2ccc(Sc3nnc4ccc(-c5ccc(F)cc5)nn34)cc2s1 (library stock concentration (final ~1000-fold dilution): 10 mM)
- IRF Lucia reporter activity (RAW-Dual [2]; [3]): 1.09
- IRF Lucia reporter activity (RAW-Dual [2]; agonist: LPS (TLR4) 0.1 ug/mL): 1.23

SMILES: O=C(NCCN1CCOCC1)Nc1nc2ccc(Sc3nnc4ccc(-c5ccc(F)cc5)nn34)cc2s1
- IRF Lucia reporter activity (RAW-Dual [1]; [4]): 0.994
